Reference: the supplement of paper PMC3484114
± gives the standard deviation.

These compounds were tested on OVCAR-3-derived ovarian cancer stem-like cells (spheroids) (assay: cell growth relative to untreated control; higher = more growth (less inhibition)). Details: 2.29 µM; 96 h.
Summary of the method: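 Viability of stem-like cells from OVCAR-3 spheroids was assessed with TOX8 resazurin fluorescence at ex 560/em 590 nm. The cells had been trypsin-dissociated, seeded at 50,000 cells/mL in stem cell medium in ultra-low attachment 96-well plates and preincubated 24 h, then treated with compounds at 2.29 uM for 96 h at 37°C, 5% CO2, in 4 replicate wells, with fluorescence read after 4 h. Results were converted to percent growth against untreated wells after blank subtraction and Grubbs outlier removal.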

| Structure (SMILES) | cell growth |
| --- | --- |
| O=C(CCCN1CCC(C(O)c2ccc(F)cc2)CC1)c1ccc(F)cc1 (centres undefined) | 99.7 ± 22% |
| O=C(O)c1ccc(NC(c2ccccc2)c2ccc3cccnc3c2O)cc1 (centres undefined) | 89.7 ± 46% |
| COc1ccc(NC(=O)C(=O)/C=C(\O)c2ccccc2)cc1 | 107 ± 46% |
| N=N/C(=C\c1c(O)[nH]c2ccccc12)c1ccccc1 | 64.5 ± 16% |
| N#CC1=C(N)Oc2c(ccc3cccnc23)C1c1ccccc1 (centres undefined) | 57.8 ± 17% |
| COCCOC1=C(Cl)C(=O)c2c(O)ccc(O)c2C1=O | 114 ± 18% |
| CN(C)CCOc1ccc(I)cc1Cc1ccccc1 | 74.4 ± 31% |
| CCN(CC)CCOC(=O)Cc1cccc2c(=O)cc(-c3ccccc3)oc12 | 91.6 ± 23% |
| CN/N=C(\C)C(CN1CCCCC1)C(C1=C(O)c2ccccc2OC1)c1ccccc1 (centres undefined) | 94.9 ± 41% |
| Cc1[nH]c(=O)nc(N/N=C/c2ccc(Cl)cc2)c1C(=O)Nc1ccc(Cl)cc1 | 63.1 ± 11% |
| COCC(=O)OC1CCn2c1nc1c2C(=O)C(C)=C(NC(C)=O)C1=O (centres undefined) | 76.1 ± 12% |
| O=C1c2cccc(O)c2C(=O)c2c(O)cccc21 | 68.8 ± 19% |
| CC[C@]1(O)C[C@@H]2CN(CCc3c([nH]c4ccccc34)[C@@](C(=O)OC)(c3cc4c(cc3OC)N(C)[C@H]3[C@@](O)(C(=O)OC)[C@H](OC(C)=O)[C@]5(CC)C=CCN6CC[C@]43[C@@H]65)C2)C1 | 49.1 ± 11% |
| COC(=O)c1ccccc1OCc1cc(=O)oc2ccc(C)cc12 | 115 ± 20% |
| CCCCCCCCCCCCCCCC[N+](C)(C)Cc1ccc(F)cc1 | 54.1 ± 9.8% |
| NC(=O)NO | 107 ± 15% |
| CN(C)c1cccc(/C=C(\C#N)c2ccccc2)c1 | 66.6 ± 7.2% |
| Cc1ccc(NC(=O)c2cc3ccccc3c(N=Nc3ccccc3O)c2O)c(C)c1 | 75.2 ± 20% |
| CN(N=O)C(=O)N[C@@H]1[C@@H](O)[C@H](O)[C@@H](CO)O[C@@H]1O | 104 ± 29% |
| Cc1ccc(N=N/C(=N\NC(=O)c2ccc(C)cc2)c2ccc(N(CCC#N)CCC#N)cc2C)cc1 | 74.4 ± 26% |

| Structure (SMILES) | cell growth |
| --- | --- |
| CN(C)c1ccc(/C=c2/sc3nc(=O)c(-c4ccccc4NC(=O)C(F)(F)F)nn3c2=O)cc1 | 83.4 ± 18% |
| N#CCCN(CCC#N)c1ccc(/C=C2/N=C(c3cc([N+](=O)[O-])ccc3Cl)OC2=O)cc1 | 114 ± 40% |
| COc1ccc(C2c3cc4c(c(OC)c3CC3OCC(=O)C32)OCO4)cc1OC (centres undefined) | 41.3 ± 11% |
| CNc1nc(N(C)C)nc(N(C)C)n1 | 89.9 ± 20% |
| CC(C)(C)NCCC(O)c1cc(C(F)(F)F)nc2c(C(F)(F)F)cccc12 (centres undefined) | 108 ± 23% |
| Cc1ccc(C)c(NC(=O)C(=O)C(C(=O)c2ccc3ccccc3c2)C2OC(=O)c3ccccc32)c1 (centres undefined) | 121 ± 78% |
| COC1=C(N)C(=O)c2nc(C)ccc2C1=O | 125 ± 79% |
| N#CC(C#N)=Cc1ccc(Oc2ccccc2)cc1 | 86.2 ± 51% |
| O=S(=O)(O)c1cc(N=Nc2cc(S(=O)(=O)O)c3ccccc3c2O)ccc1/C=C/c1ccc(N=Nc2cc(S(=O)(=O)O)c3ccccc3c2O)cc1S(=O)(=O)O | 110 ± 24% |
| CC1(C)N=C(N)N=C(N)N1c1ccc(OCCCOc2ccccc2)c(Cl)c1 | 43.6 ± 13% |
| CCOC(=O)C1=C(C)NC(=S)NC1c1ccccc1 (centres undefined) | 103 ± 12% |
| CN1C(c2ccccc2)CC(=NO)CC1c1ccccc1 (centres undefined) | 99.7 ± 13% |
| O=C(/C=C/c1c(O)ccc2ccccc12)c1cccc(O)c1 | 94.3 ± 20% |
| O=C(CC1(O)C(=O)Nc2c(Cl)cc(Cl)cc21)c1cccc([N+](=O)[O-])c1 (centres undefined) | 88.1 ± 30% |
| COC(=O)c1[nH]c(=S)[nH]c(=O)c1-c1ccc(Cl)cc1 | 37.8 ± 14% |
| CC(C)(C)CC(C)(C)NCC(O)COc1ccc(C(C)(C)c2ccc(OCC(O)CNC(C)(C)CC(C)(C)C)cc2)cc1 (centres undefined) | 7.1 ± 2.1% |
| Cc1nc(-n2nc(-c3ccccc3)cc2-c2ccccc2)sc1C(=O)/C=C/c1ccc(Cl)c(Cl)c1 | 109 ± 25% |
| Cc1ccc(CC2(OCCN(C)C)CCC(C(C)(C)C)CC2)cc1 (centres undefined) | 82.2 ± 24% |
| CC1=C/C(=N\OCC(=O)O)CC(c2ccc(C(C)C)cc2)C1 (centres undefined) | 12.4 ± 5% |
